# Measurements as given in PubChem BioAssay (Tox21).
# Results filed as inconclusive are left out. Where a call stands in place of a potency, no number is given. The source made the active and inactive calls. Calls come from the whole dose curve.
# Molecular target: Acetylcholinesterase (Homo sapiens) (UniProt P22303)
# Assay: Acetylcholinesterase (AChE) small molecule antagonists: fluorescence cell-based qHTS assay (AID 1347398); note: nearly all actives have a fitted effect of over 50% in size
# Conditions: SH-SY5Y cells; Potency: AChE activity; outcome: AChE activity; series mostly up to 115 µM
# Outline: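 Endogenous acetylcholinesterase of SH-SY5Y neuroblastoma cells is measured in situ. After overnight attachment and 30 min compound exposure, cells receive acetylthiocholine and Thiolite Green; fluorescence is read after 40 min at room temperature.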
# Acetylcholinesterase (Homo sapiens), sequence (P22303 whole entry, looked up): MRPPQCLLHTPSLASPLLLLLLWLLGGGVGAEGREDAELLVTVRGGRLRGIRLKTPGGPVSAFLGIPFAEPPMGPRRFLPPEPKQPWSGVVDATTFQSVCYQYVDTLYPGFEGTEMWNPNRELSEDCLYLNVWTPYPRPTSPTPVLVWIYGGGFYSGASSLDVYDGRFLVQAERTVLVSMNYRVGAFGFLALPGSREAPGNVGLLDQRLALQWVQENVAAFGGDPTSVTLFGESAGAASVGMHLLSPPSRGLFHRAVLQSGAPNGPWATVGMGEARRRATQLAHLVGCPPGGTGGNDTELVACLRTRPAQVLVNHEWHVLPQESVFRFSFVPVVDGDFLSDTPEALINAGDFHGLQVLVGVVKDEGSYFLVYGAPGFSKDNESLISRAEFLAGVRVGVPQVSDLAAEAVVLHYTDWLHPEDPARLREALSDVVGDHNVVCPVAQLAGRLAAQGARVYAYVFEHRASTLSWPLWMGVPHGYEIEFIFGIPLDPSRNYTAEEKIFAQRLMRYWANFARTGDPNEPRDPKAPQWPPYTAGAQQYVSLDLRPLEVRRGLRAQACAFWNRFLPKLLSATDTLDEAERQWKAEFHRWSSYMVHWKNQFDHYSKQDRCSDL
row,SMILES,Potency
1,CCOC(=O)COc1cc(-n2ncc(C(F)(F)F)c(C)c2=O)c(F)cc1Cl,inactive
2,CCCC(CC)CCCCCCCN (configuration not stated),inactive
3,CS(C)=O,inactive
4,CC(COc1ccccc1)NN (configuration not stated),inactive
5,CC(C)COC(=O)COc1cc(Cl)c(Cl)cc1Cl,inactive
6,CCCCOc1ccc(OCCCN2CCOCC2)cc1,inactive
7,O=C(/C=C/c1ccc(O)c(O)c1)O[C@@H]1C[C@](O)(C(=O)O)C[C@@H](O)[C@H]1O,inactive
8,CCCCCCC(=O)OCC,inactive
9,Cc1ccc(S(=O)(=O)C(I)I)cc1,inactive
10,O=S(=O)(O)c1ccccc1/C=C/c1ccc(-c2ccc(/C=C/c3ccccc3S(=O)(=O)O)cc2)cc1,inactive
11,C=CCc1ccccc1OCC(O)CNC(C)C (configuration not stated),inactive
12,CO[Si](CCCS)(OC)OC,inactive
13,O=C1OC(CN2CCOCC2)CN1/N=C/c1ccc([N+](=O)[O-])o1 (configuration not stated),inactive
14,COCCCC/C(=N\OCCN)c1ccc(C(F)(F)F)cc1,inactive
15,CN(C1CCCCC1)S(=O)(=O)c1ccccc1N,inactive
16,N#CCc1ccccc1[N+](=O)[O-],inactive
17,COC(=O)Nc1nc2ccc(C(=O)c3ccccc3)cc2[nH]1,inactive

# Molecular target: Acetylcholinesterase (Homo sapiens) (UniProt P22303)
# Assay: Acetylcholinesterase (AChE) small molecule antagonists: enzyme-based qHTS assay with human liver microsomes (AID 1347399); note: nearly all actives have a fitted effect of over 60% in size; note: potency is the fitted concentration of half-maximal effect
# Conditions: Potency: qHTS inhibition; outcome: qHTS inhibition; series mostly up to 115 µM
# Outline: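 Recombinant human AChE (50 mU/mL in the enzyme mix) and human liver microsomes (0.25 mg/mL final) were preincubated with compound and NADPH (0.25 mg/mL final) for 30 min at 37 C. Acetylthiocholine/DTNB was then added; thiocholine was read colorimetrically after 10 min at room temperature.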
row,SMILES,Potency
1,c1ccc(CNCc2ccccc2)cc1,inactive
2,O=c1cc(CO)occ1O,inactive
3,OCCN1CN(CCO)CN(CCO)C1,inactive
4,CC(O)C1CCCCC1 (configuration not stated),inactive
5,O=C(c1ccccc1)C1CCC1,inactive
6,C=CC(=O)OCCCl,inactive
7,CC(=O)CC(c1ccc([N+](=O)[O-])cc1)c1c(O)c2ccccc2oc1=O (configuration not stated),inactive
8,C#C[C@]1(O)CC[C@H]2[C@@H]3CCc4cc(OC5CCCC5)ccc4[C@H]3CC[C@@]21C,inactive
9,O=c1[nH]c(=O)n([C@H]2O[C@H](CO)[C@@H](O)[C@@H]2O)cc1/C=C\Br,inactive
10,Clc1cc(Cl)c2c(c1)N=C1CCCCCN1C2,3.89 µM (active)
11,C=CCCC(=O)O,inactive
12,O=c1[nH]sc2ccccc12,inactive
13,CCO,inactive
14,N#Cc1ccc(C/C(=N/NC(=O)Nc2ccc(OC(F)(F)F)cc2)c2cccc(C(F)(F)F)c2)cc1,inactive
15,CC[C@@H]1C[C@H](N(Cc2cc(C(F)(F)F)cc(C(F)(F)F)c2)C(C)=O)c2cc(C(F)(F)F)ccc2N1C(=O)OC(C)C,inactive
16,CCN(CC)C(=O)Nc1ccc(OCC(O)CNC(C)(C)C)c(C(C)=O)c1 (configuration not stated),inactive
17,CCCCOCC,inactive
18,CCC1Nc2cc(Cl)c(S(N)(=O)=O)cc2S(=O)(=O)N1 (configuration not stated),inactive
19,Nc1nc(N)c(-c2ccccc2)s1,inactive
20,O=[N+]([O-])c1ccc2[nH]ncc2c1,inactive

row,SMILES,Potency
1,CC(C)(C)C1CCC(=O)CC1,inactive
2,O=C(CCS)OCC(COC(=O)CCS)(COC(=O)CCS)COC(=O)CCS,inactive
3,OC[C@H]1O[C@@H](O[C@@H]2[C@@H](CO)O[C@](O)(CO)[C@H]2O)[C@H](O)[C@@H](O)[C@H]1O,inactive
4,CCOC(=O)COc1cc(-n2ncc(C(F)(F)F)c(C)c2=O)c(F)cc1Cl,inactive
5,CCCC(CC)CCCCCCCN (configuration not stated),inactive
6,CS(C)=O,inactive
7,CC(COc1ccccc1)NN (configuration not stated),inactive
8,CC(C)COC(=O)COc1cc(Cl)c(Cl)cc1Cl,inactive
9,CCCCOc1ccc(OCCCN2CCOCC2)cc1,inactive
10,O=C(/C=C/c1ccc(O)c(O)c1)O[C@@H]1C[C@](O)(C(=O)O)C[C@@H](O)[C@H]1O,inactive
11,CCCCCCC(=O)OCC,inactive
12,Cc1ccc(S(=O)(=O)C(I)I)cc1,inactive
13,O=S(=O)(O)c1ccccc1/C=C/c1ccc(-c2ccc(/C=C/c3ccccc3S(=O)(=O)O)cc2)cc1,inactive
14,C=CCc1ccccc1OCC(O)CNC(C)C (configuration not stated),inactive
15,CO[Si](CCCS)(OC)OC,inactive
16,O=C1OC(CN2CCOCC2)CN1/N=C/c1ccc([N+](=O)[O-])o1 (configuration not stated),inactive
17,COCCCC/C(=N\OCCN)c1ccc(C(F)(F)F)cc1,inactive
18,CN(C1CCCCC1)S(=O)(=O)c1ccccc1N,inactive
19,N#CCc1ccccc1[N+](=O)[O-],inactive
20,COC(=O)Nc1nc2ccc(C(=O)c3ccccc3)cc2[nH]1,inactive
